Records with an inconclusive call do not appear. Calls of active or inactive are those of the source. Unless noted, calls come from the whole dose curve; as a rule, active = well fitted curve in the direction sought with a large enough effect; inconclusive = small, poorly fitted or top-dose-only effect, or another doubt; inactive = no such curve, though single readings can be large; an effect the other way counts as inactive or inconclusive.
Assays:
[1] = Cell Viability - Jurkat (AID 426;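 active = dose-dependent loss of cell ATP signal giving a full or clear fitted curve, ranked by lower potency value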; note: potency is the fitted concentration of half-maximal effect); settings: qHTS
How it was run: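 Jurkat (clone E6-1, human T-cell leukemia) cells, 5000/well in complete medium, were exposed to compound for 40 hr at 37 °C. Viability was read as intracellular ATP by CellTiter-Glo luminescence; AC50 came from Hill fits of concentration-response data.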

[2] = Cell Viability - Hek293 (AID 427;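 active = compounds whose dose-response curve shows a full or clear partial loss of cell viability, called from curve shape rather than a numeric limit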;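 note: potency is the fitted concentration of half-maximal effect; cells exposed to compound for 40 hours at 37 °C before reading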); settings: qHTS
How it was run: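 Luminescent ATP read-out (CellTiter-Glo, 20 min RT) after 40 hr compound exposure at 37 °C in complete medium. Signal normalized to DMSO (basal) and 100 uM tamoxifen (100% inhibition); concentration-response fitted with the standard Hill equation to give AC50.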

[3] = Cell Viability - HepG2 (AID 433; calls by dose curve;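 note: potency is the fitted concentration of half-maximal effect; potency for ATP loss meaning cytotoxicity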); settings: qHTS
How it was run: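 Read-out is luciferase-based quantitation of cellular ATP as a measure of viable HepG2 cells after 40 h treatment at 37 °C. Signal decrease is scaled between DMSO-only and 100 uM tamoxifen controls, with AC50 fitted by the Hill equation.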

[4] = Cell Viability - MRC5 (AID 434; calls by dose curve;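 note: potency is the fitted concentration of half-maximal effect; potency reflects cytotoxicity seen as loss of intracellular ATP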); settings: MRC5 lung fibroblast viability, qHTS
How it was run: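 MRC5 normal human lung fibroblasts, 1500 cells/well, exposed to compound for 40 hr at 37 C. Cellular ATP was read by CellTiter-Glo luminescence; data normalized to DMSO and 100 uM tamoxifen, with AC50 from Hill fits.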

[5] = Cell Viability - N2a (AID 540); settings: N2a mouse neuroblastoma cell viability; at 92.2 µM (top of the series);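 note: plate controls were DMSO alone for no effect and tamoxifen control for full effect; nearly all actives have a fitted effect of over 45% in size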
How it was run: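 Mouse neuroblastoma N2a cells (1500/well) were preincubated 5 hr at 37 °C, then exposed to compounds for 40 hr at 37 °C in complete medium. Viability was read as intracellular ATP by CellTiter-Glo luminescence; AC50 from Hill fits.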

[6] = Cell Viability - NIH 3T3 (AID 541); settings: NIH 3T3 cell viability, qHTS; activity change, negative = cytotoxicity: at 92.2 µM (top of the series);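 note: plate controls were DMSO alone for no effect and tamoxifen positive control for full effect; nearly all actives have a fitted effect of over 25% in size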
How it was run: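 NIH 3T3 mouse embryo fibroblasts (1000 cells/well) were plated in complete medium and treated with compound for 40 hr at 37 °C. Viability was read as intracellular ATP by CellTiter-Glo luminescence; AC50 values came from Hill-equation fits of concentration-response data.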

[7] = Cell Viability - HUV-EC-C (AID 542); note: % is set by controls: 0 for no effect and ±100 for the full control effect; nearly all actives have a fitted effect of over 35% in size
How it was run: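 HUV-EC-C normal human vascular endothelial cells, 1000 cells/well, pre-incubated 5 hr at 37 °C, then exposed to compounds for 40 hr at 37 °C in complete medium. Viability measured as intracellular ATP by CellTiter-Glo luminescence; AC50 from Hill fits.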

[8] = Cell Viability - H-4-II-E (AID 543); note: % is set by controls: 0 for no effect and ±100 for the full control effect; nearly all actives have a fitted effect of over 35% in size
How it was run: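 Rat hepatoma H-4-II-E cells (1500/well) were plated, incubated 5 hr at 37 °C, then exposed to compounds for 40 hr at 37 °C. Cellular ATP was read by CellTiter-Glo luminescence; AC50 came from Hill-equation fits of concentration-response data.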

[9] = Cell Viability - SH-SY5Y (AID 544); settings: SH-SY5Y neuroblastoma cell viability; viability change, negative = cytotoxic: at 92.2 µM (top of the series); note: nearly all actives have a fitted effect of over 55% in size
How it was run: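 Human neuroblastoma SH-SY5Y cells (1500/well) in complete medium were exposed to compounds for 40 hr at 37 °C; intracellular ATP was then quantified by CellTiter-Glo luminescence after 20 min at room temperature. AC50 came from Hill-equation concentration-response fits.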

[10] = Cell Viability - Renal Proximal Tubule (AID 545); settings: renal proximal tubule cells viability; at 91.7 µM (top of the series), primary cells of rat origin unless noted; note: nearly all actives have a fitted effect of over 40% in size
How it was run: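 Luminescent ATP signal (CellTiter-Glo) served as the viability read-out after 40 hr compound exposure of freshly isolated rat proximal tubule cells at 37 °C. Concentration-dependent ATP loss was fitted with the Hill equation to give AC50.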

[11] = Cell Viability - Mesenchymal (AID 546);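 note: cells exposed to compound for 40 hours before reading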
How it was run: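 Human kidney mesenchymal cells from normal renal glomeruli, 1000 cells/well, rested 5 hr at 37 °C, then treated 40 hr at 37 °C in complete medium. Cellular ATP read by CellTiter-Glo luminescence; AC50 from Hill-equation fits.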

[12] = Cellular Toxicity (caspase-3) HepG2 (AID 654);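 note: cells exposed to compound for 16 hours before reading; 0% = DMSO alone and 100% = caspase signal from 100 µM tamoxifen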
How it was run: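 HepG2 cells (1500/well) in complete medium were treated with compounds for 16 hr at 37 °C. Caspase-3/7 activity was then read as luminescence from peptide-aminoluciferin cleavage. AC50 came from Hill fits, normalized to DMSO and 100 uM tamoxifen.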

[13] = Cellular Toxicity (caspase-3) Jurkat (AID 655); settings: Jurkat caspase-3 activation, luminescence, DMSO = 0%, tamoxifen = 100%; at 92.2 µM (top of the series);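 note: cells exposed to compound for 16 h at 37 °C before reading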
How it was run: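 5000 Jurkat cells/well; compound 16 hr, 37 °C; Caspase-Glo 3/7 added, 20 min RT; luminescence read. Norm: DMSO = 0%, tamoxifen 100 uM = 100%. AC50, Hill model.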

[14] = Cellular Toxicity (caspase-3) HUV-EC-C (AID 656)
How it was run: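 qHTS; HUV-EC-C, 1000 cells/well; 5 hr settle, 16 hr cmpd, 37°C; Caspase-Glo 3/7, 20 min RT; luminescence. Norm: DMSO = 0%, tamoxifen 100 uM = 100%. Hill-fit AC50.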

[15] = Cellular Toxicity (caspase-3) SHSY5Y (AID 657)
How it was run: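 qHTS, SH-SY5Y, 1500 cells/well, 5 h pre-incubation 37 °C; compound 16 h 37 °C; Caspase-Glo 3/7 1 h RT; luminescence. Norm.: DMSO = 0, 10 uM staurosporine = 100%. Hill fit → AC50.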

[16] = Cellular Toxicity (caspase-3) BJ (AID 658);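 note: 0% = DMSO basal and 100% = 10 µM staurosporine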
How it was run: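 BJ human foreskin fibroblasts, 1000 cells/well, treated 16 hours at 37 °C in complete medium; caspase 3/7 activity by Caspase-Glo luminescence after 1 hr at room temperature. Normalized to DMSO and 10 uM staurosporine; AC50 from Hill fits.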

[17] = Cellular Toxicity (caspase-3) MRC-5 (AID 659);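 note: 0% = DMSO basal and 100% = 10 µM staurosporine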
How it was run: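 MRC-5 human normal lung fibroblasts, 1500 cells/well, treated 16 h at 37 °C in complete medium. Caspase 3/7 measured by Caspase-Glo luminescence after 1 h at room temperature. Normalized to DMSO and 10 uM staurosporine; AC50 from Hill fit.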

[18] = Cellular Toxicity (caspase-3) Mesangial (AID 660)
How it was run: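 Human renal glomerular mesangial cells (1000/well) were treated with compounds for 16 h at 37 °C in complete medium, then caspase 3/7 activity was read by Caspase-Glo luminescence. Data were normalized to DMSO and 100 uM tamoxifen; AC50 from Hill fits.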

[19] = Cellular Toxicity (caspase-3) SK-N-SH (AID 661);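 note: 0% = DMSO basal and 100% = 10 µM staurosporine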
How it was run: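 SK-N-SH human neuroblastoma cells (1500/well) were treated with compounds for 16 hr at 37 °C in complete medium; caspase 3/7 activity was read by Caspase-Glo luminescence. AC50 came from Hill fits of data normalized to DMSO and 10 uM staurosporine.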

[20] = Cellular Toxicity (caspase-3) H-4-II-E (AID 663);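 note: cells exposed to compound for 16 hr before readout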
How it was run: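 Rat hepatoma H-4-II-E cells (1500/well) plated 5 hr, then exposed to compound titrations for 16 hr at 37 °C. Caspase-Glo 3/7 luminescence read after 20 min at RT; data normalized to DMSO and 100 uM tamoxifen, AC50 from Hill fits.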

[21] = Cellular Toxicity (caspase-3) Hek293 (AID 664);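 note: cells exposed to compound for 16 h at 37 °C before readout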
How it was run: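 HEK293 cells were exposed to compounds in complete medium for 16 hr at 37 °C, then caspase-3/7 activity was read by Caspase-Glo 3/7 luminescence after 20 min at room temperature. Data normalized to DMSO and 100 uM tamoxifen; AC50 from Hill fits.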

Nc1ccc(Br)cc1
inactive: Potency [1] > 92 µM | Potency [2] > 92 µM | Potency [3] > 92 µM | Potency [4] > 92 µM | activity change, negative = cytotoxicity [5] -2.5% | activity change, negative = cytotoxicity [6] -14.1% | Potency [7] | Potency [8] | Potency [9] | activity change, negative = cytotoxicity [10] -3.48% | outcome [11] | outcome [12] | caspase-3 activation [13] 5.03% | outcome [14] | outcome [15] | outcome [16] | outcome [17] | outcome [18] | outcome [19] | outcome [20] | outcome [21]

— PubChem BioAssay (NCATS)
